Test results from PubChem BioAssay (Tox21).
“And” between values parts separate entries of the source, which are not always exact repeats. Identical values can stand only once. Inconclusive results are not listed. Some structures have more than one record in an assay (separate samples or runs), and their calls can disagree. The source made the active and inactive calls. Unless noted, calls come from the whole dose curve.

Key:
[1] = Nuclear factor erythroid 2-related factor 2/antioxidant responsive element (Nrf2/ARE) small molecule agonists: qHTS cell viability counter screen in human keratinocytes (AID 1919968; active = well fitted curve in the direction sought with a large enough effect in the repeat runs; an effect the other way counts as inactive or inconclusive; note: nearly all actives have a fitted effect of over 55% in size; note: potency is the fitted concentration of half-maximal effect)
How it was run: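 Fluorescence read-out from CellTiter-Fluor after 1 h at 37 C. Wells held HaCaT-derived ARE-luciferase reporter cells (1,500/well) treated 23 h with DMSO-dissolved compounds. Run in the same wells as the luciferase agonist read.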

[2] = Nuclear factor erythroid 2-related factor 2/antioxidant responsive element (Nrf2/ARE) small molecule agonists: luciferase reporter gene qHTS assay in human keratinocytes (AID 1919969); note: nearly all actives have a fitted effect of over 35% in size; note: potency is the fitted concentration of half-maximal effect
[3] = target: Gonadotropin-releasing hormone receptor (Homo sapiens) (UniProt P30968); test: Human gonadotropin-releasing hormone receptor (GnRHR) small molecule agonists, calcium flux assay in GnRHR-HEK293 cells (AID 1920063); note: nearly all actives have a fitted effect of over 35% in size; note: potency is the fitted concentration of half-maximal effect
How it was run: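 Calcium-dye fluorescence, Ex/Em=480/540, recorded every 1 sec over 3 min after compound addition to GnRHR-HEK293 cells. Cells had been seeded 18 hours earlier and dye-loaded for 1 hour at 37 C. Fifteen concentrations, triplicates.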

[4] = target: KiSS-1 receptor (Homo sapiens) (UniProt Q969F8); test: Human kisspeptin (KISS1R) small molecule agonists, calcium flux assay in KISS1R-HEK293 cells (AID 1920064; active = well fitted curve in the direction sought with a large enough effect in the repeat runs; an effect the other way counts as inactive or inconclusive)
How it was run: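 Calcium flux read-out: kinetic fluorescence at Ex/Em=480/540, 1 s intervals over 3 min, after pin-tool compound addition to dye-loaded KISS1R-HEK293 cells. Fifteen concentrations, triplicates.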

[5] = G protein-coupled receptor (GPCR) small molecule agonists, calcium flux assay: HEK293 wild type cell line counter screen (AID 1920065)
How it was run: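 Agonist mode; 18 h seeding at 37 C, 1 h dye load at 37 C; compounds pinned from DMSO, ATP as positive control; kinetic fluorescence 480/540 nm, 3 min, 1 s reads; 15 concentrations, triplicate.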

[6] = p53 small molecule agonists, cell-based qHTS assay with human liver microsomes: qHTS cell viability counter screen (AID 1963579); note: nearly all actives have a fitted effect of over 45% in size; note: potency is the fitted concentration of half-maximal effect
How it was run: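 After the 460/530 nm beta-lactamase read, CellTiter-Glo was added to the same wells and luminescence measured after 30 min at room temperature, giving viability of p53RE-bla cells treated 16 h with compounds plus microsomes and NADPH.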

[7] = p53 small molecule agonists, cell-based qHTS assay with rat liver microsomes: qHTS cell viability counter screen (AID 1963580); note: nearly all actives have a fitted effect of over 45% in size
How it was run: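 Luminescent ATP readout (CellTiter-Glo, 30 min at room temperature) reports viability of p53RE-bla HCT-116 cells after 16 h at 37 C with test compounds under metabolic activation by rat liver microsomes and NADPH at 0.5 mg/mL final each.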

[8] = p53 small molecule agonists, cell-based qHTS assay: qHTS cell viability counter screen (AID 1963581); note: nearly all actives have a fitted effect of over 45% in size; note: potency is the fitted concentration of half-maximal effect
How it was run: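 Cytotoxicity read-out: ATP-based luminescence (CellTiter-Glo, 30 min RT) measured in the same wells as the p53 reporter assay, HCT-116 p53RE-bla cells, 16 h compound exposure at 37 C.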

[9] = cAMP Responsive Elements (CRE) small molecule agonists, cell-based qHTS assay (AID 1963590)
How it was run: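 Beta-lactamase reporter readout: LiveBLAzer B/G FRET substrate, 2 h at room temperature, added after 3 h compound treatment of CRE-bla HEK 293T cells at 37 C/5% CO2.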

[10] = cAMP Responsive Elements (CRE) small molecule antagonists, cell-based qHTS assay (AID 1963591; active = well fitted inhibition curve with a large enough effect in the signal ratio in the repeat runs, not every such curve was filed as active; the % refers to the signal ratio)
How it was run: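 HEK293T CRE-bla; 18 h preincubation; compound pin-transfer; NKH477 0.25 uM final, 3 h, 37 C; LiveBLAzer FRET substrate 2 h RT.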

[11] = target: Beta-2 adrenergic receptor (Homo sapiens) (UniProt P07550); test: Adrenergic beta2 receptor (ADRB2) small molecule antagonists, cell-based qHTS assay (AID 1963592); note: series mostly up to about 92 µM; nearly all actives have a fitted effect of over 50% in size
How it was run: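 Assay format: CHO-ADRB2 cells, 18-20hr seeding at 37C/5% CO2, then compound plus 1nM isoproterenol agonist mix for 0.5hr RT. Homogeneous time-resolved fluorescence cAMP detection after 1hr, expressed as 665/615 nm ratio.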

[12] = target: D(2) dopamine receptor (Homo sapiens) (UniProt P14416); test: Dopamine D2 receptor (DRD2) small molecule agonists, cell-based qHTS assay (AID 1963594); note: nearly all actives have a fitted effect of over 35% in size
How it was run: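 HEK293 cells stably expressing DRD2 were cultured 24 h at 37 C, then given Ro20-1724 (0.1 mM final) and compounds for 10 min at room temperature. NKH477 (200nM) was then added for 30 min. cAMP was read by HTRF.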

[13] = target: D(2) dopamine receptor (Homo sapiens) (UniProt P14416); test: Dopamine D2 receptor (DRD2) small molecule antagonists, cell-based qHTS assay (AID 1963595; active = well fitted inhibition curve with a large enough effect in the signal ratio in the repeat runs, with a control signal flat; the % refers to the signal ratio; note: potency is the fitted concentration of half-maximal effect)
How it was run: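 DRD2-HEK293; 0.1 mM Ro20-1724; cpd 10 min RT; NKH477 200 nM + quinpirole 12 nM, 30 min RT; HTRF cAMP (cAMP-d2/anti-cAMP cryptate), 665/620 nm ratio after 1 h.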

[14] = target: Beta-2 adrenergic receptor (Homo sapiens) (UniProt P07550); test: Adrenergic beta2 receptor (ADRB2) small molecule agonists, cell-based qHTS assay (AID 1963593);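 note: CHO cells stably overexpressing human ADRB2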
How it was run: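 CHO cells stably over-expressing ADRB2 were plated overnight at 37C, then dosed with compounds plus a stimulation mix containing 100uM IBMX and 25uM Ro-20-1724 for 0.5hr at room temperature. cAMP was measured by HTRF competition, 1hr.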

[15] = target: 5-hydroxytryptamine receptor 2A (Homo sapiens) (UniProt P28223); test: 5-hydroxytryptamine receptor 2A (HTR2A) small molecule antagonists, cell-based qHTS assay (AID 1963586); note: nearly all actives have a fitted effect of over 45% in size
How it was run: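 CHO cells stably expressing human HTR2A were plated for 18 h at 37 C, then loaded with calcium dye for 1 h. Compounds were preincubated 5 min at room temperature before DOI (4 nM solution) was added. Kinetic fluorescence was read for 3 min.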

[16] = target: Muscarinic acetylcholine receptor M1 (Homo sapiens) (UniProt P11229); test: Cholinergic receptor muscarinic 1 (CHRM1) small molecule antagonists, cell-based qHTS assay (AID 1963588); note: nearly all actives have a fitted effect of over 40% in size; note: potency is the fitted concentration of half-maximal effect
How it was run: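 Compounds were tested at 15 concentrations in three independent runs. Dye-loaded CHRM1-CHO cells were exposed 5 min at room temperature before stimulation by acetylcholine added at 50nM. Intracellular calcium was read kinetically on FDSS for 3 min.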

[17] = target: Muscarinic acetylcholine receptor M1 (Homo sapiens) (UniProt P11229); test: Cholinergic receptor muscarinic 1 (CHRM1) small molecule agonists, cell-based qHTS assay (AID 1963589); note: nearly all actives have a fitted effect of over 35% in size
How it was run: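 Calcium flux read-out: kinetic fluorescence at 1 sec intervals after pin-tool compound addition to dye-loaded CHRM1-CHO cells (human M1). Agonist mode; 15 concentrations tested in triplicate independent runs.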

[18] = target: 5-hydroxytryptamine receptor 2A (Homo sapiens) (UniProt P28223); test: 5-hydroxytryptamine receptor 2A (HTR2A) small molecule agonists, cell-based qHTS assay (AID 1963587); note: nearly all actives have a fitted effect of over 30% in size; note: potency is the fitted concentration of half-maximal effect
How it was run: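 HTR2A-CHO cells, plated 18 h at 37 C/5% CO2, dye-loaded 1 h at 37 C; compounds in DMSO added by pin tool (agonist mode). Intracellular calcium flux read as kinetic fluorescence on FDSS over 2 min at 1 s intervals.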

[19] = p53 small molecule agonists, cell-based qHTS assay (AID 1963582; active = well fitted activation curve with a large enough effect in the signal ratio in the repeat runs, not every such curve was filed as active; the % refers to the signal ratio)
How it was run: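 Fluorescence intensity read-out of a beta-lactamase reporter under a p53 response element. Cells were exposed to DMSO-dissolved compounds for 16 h at 37 C, then developed with FRET substrate for 2 h at RT.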

[20] = p53 small molecule agonists, cell-based qHTS assay with rat liver microsomes (AID 1963578)
How it was run: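 Metabolic activation is supplied by rat liver microsomes with NADPH (each 0.5 mg/mL final). p53RE-bla cells incubate with compound 16 h at 37 C; reporter activity is measured by LiveBLAzer fluorescence.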

Measured: Potency

Gonadotropin-releasing hormone receptor (Homo sapiens), sequence (P30968 whole entry, looked up): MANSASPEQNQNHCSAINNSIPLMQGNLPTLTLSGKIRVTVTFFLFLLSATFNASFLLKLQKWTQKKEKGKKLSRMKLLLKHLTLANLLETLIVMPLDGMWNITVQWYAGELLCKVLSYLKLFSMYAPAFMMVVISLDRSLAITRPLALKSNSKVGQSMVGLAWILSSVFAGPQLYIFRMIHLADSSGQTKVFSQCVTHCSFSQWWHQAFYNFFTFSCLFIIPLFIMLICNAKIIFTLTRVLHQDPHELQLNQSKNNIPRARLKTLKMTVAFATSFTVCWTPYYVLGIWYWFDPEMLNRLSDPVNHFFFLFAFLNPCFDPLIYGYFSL
5-hydroxytryptamine receptor 2A (Homo sapiens), sequence (P28223 whole entry, looked up): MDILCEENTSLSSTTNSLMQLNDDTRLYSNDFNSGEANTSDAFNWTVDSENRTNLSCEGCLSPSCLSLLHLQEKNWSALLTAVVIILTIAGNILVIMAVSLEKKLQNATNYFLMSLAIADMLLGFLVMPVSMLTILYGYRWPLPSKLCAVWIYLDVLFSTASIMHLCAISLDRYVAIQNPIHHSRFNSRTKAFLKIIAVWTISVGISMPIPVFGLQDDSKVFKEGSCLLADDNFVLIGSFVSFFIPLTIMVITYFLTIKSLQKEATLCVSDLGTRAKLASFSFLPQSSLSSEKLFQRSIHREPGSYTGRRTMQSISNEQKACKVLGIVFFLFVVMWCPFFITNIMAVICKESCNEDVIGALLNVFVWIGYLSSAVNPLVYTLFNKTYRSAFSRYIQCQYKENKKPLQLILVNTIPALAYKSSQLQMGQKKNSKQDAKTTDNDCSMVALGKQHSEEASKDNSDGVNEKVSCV
KiSS-1 receptor (Homo sapiens), sequence (Q969F8 whole entry, looked up): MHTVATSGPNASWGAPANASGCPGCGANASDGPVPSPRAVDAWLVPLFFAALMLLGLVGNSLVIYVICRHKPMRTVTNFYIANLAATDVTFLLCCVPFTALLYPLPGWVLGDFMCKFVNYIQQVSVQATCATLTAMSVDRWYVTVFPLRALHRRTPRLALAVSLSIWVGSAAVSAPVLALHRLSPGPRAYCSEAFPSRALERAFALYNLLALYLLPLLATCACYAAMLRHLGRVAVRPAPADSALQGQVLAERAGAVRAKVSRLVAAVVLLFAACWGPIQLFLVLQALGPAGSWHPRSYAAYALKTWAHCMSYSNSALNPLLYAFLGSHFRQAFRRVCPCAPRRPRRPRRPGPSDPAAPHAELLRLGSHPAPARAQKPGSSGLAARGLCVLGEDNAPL
Muscarinic acetylcholine receptor M1 (Homo sapiens), sequence (P11229 whole entry, looked up): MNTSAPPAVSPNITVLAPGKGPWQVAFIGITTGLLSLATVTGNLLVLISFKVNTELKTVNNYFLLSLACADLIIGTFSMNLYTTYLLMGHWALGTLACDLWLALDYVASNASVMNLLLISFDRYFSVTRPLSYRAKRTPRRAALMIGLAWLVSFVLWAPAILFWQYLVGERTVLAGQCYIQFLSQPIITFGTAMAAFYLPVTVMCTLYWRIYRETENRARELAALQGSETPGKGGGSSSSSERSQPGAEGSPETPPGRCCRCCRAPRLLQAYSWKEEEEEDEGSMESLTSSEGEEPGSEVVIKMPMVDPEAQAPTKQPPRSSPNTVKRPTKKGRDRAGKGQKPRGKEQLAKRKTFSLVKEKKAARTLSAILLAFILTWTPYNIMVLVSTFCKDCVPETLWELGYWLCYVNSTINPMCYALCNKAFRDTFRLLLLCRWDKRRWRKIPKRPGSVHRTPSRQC
D(2) dopamine receptor (Homo sapiens), sequence (P14416 whole entry, looked up): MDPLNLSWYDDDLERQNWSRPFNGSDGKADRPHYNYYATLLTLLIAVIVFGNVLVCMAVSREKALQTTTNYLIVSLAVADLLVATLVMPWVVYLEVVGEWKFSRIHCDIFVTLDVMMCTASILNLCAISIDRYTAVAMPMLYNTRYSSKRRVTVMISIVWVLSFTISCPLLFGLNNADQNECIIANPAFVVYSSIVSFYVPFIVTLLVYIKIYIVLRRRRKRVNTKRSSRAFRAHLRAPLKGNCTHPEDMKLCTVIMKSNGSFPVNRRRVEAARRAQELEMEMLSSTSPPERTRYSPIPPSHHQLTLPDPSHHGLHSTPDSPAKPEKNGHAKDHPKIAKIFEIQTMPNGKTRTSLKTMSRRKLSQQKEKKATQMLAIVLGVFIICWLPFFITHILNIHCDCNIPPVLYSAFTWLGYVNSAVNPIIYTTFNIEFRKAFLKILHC
Beta-2 adrenergic receptor (Homo sapiens), sequence (P07550 whole entry, looked up): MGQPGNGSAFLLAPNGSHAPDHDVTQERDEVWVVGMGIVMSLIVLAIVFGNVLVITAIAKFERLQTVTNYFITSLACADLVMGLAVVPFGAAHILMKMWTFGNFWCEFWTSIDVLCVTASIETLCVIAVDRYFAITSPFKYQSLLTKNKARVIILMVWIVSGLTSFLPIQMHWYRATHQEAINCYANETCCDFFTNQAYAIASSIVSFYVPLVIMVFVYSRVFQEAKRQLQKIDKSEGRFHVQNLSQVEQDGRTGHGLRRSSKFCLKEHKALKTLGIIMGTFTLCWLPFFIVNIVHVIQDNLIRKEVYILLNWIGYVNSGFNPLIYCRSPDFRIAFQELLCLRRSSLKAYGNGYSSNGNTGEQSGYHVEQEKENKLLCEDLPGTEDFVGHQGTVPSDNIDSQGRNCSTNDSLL

C[C@]12CCC(=O)C=C1CC[C@@H]1[C@@H]2[C@@H](O)C[C@@]2(C)[C@H]1CC[C@]2(O)C(=O)CO
inactive: [1] | [2] | [3] | [4] | [5] | [6] | [7] | [8] | [9] | [10] | [11] | [12] | [13]

CC(C)(Oc1ccc(CCNC(=O)c2ccc(Cl)cc2)cc1)C(=O)O
inactive: [1] | [2] | [3] | [4] | [5] | [6] | [7] | [8] | [9] | [11] | [14] | [12] | [13]

C=C(c1ccc(C(=O)O)cc1)c1cc2c(cc1C)C(C)(C)CCC2(C)C
inactive and 18.3 µM (active): [16]
inactive: [2] | [3] | [4] | [5] | [7] | [15] | [17] | [10] | [11] | [14] | [12] | [13]
active: [1] 27.3 µM and 23.7 µM
inactive and 12.6 µM (active): [8]

Clc1ccc2c(c1)C(N1CCNCC1)=Nc1ccccc1O2
active: [1] 61.1 µM | [13] 13.7 µM and 8.41 µM
inactive: [2] | [3] | [4] | [5] | [6] | [7] | [9] | [10] | [11] | [12]

Cc1ccc(C(C)C)cc1O
inactive: [1] | [2] | [3] | [4] | [5] | [7] | [8] | [15] | [18] | [17] | [9] | [11] | [14] | [12] | [13]

O=C(Oc1ccccc1)c1ccccc1
55 µM (active) and inactive: [18]
inactive: [1] | [2] | [3] | [4] | [5] | [6] | [7] | [16] | [17] | [9] | [10] | [11] | [14] | [12] | [13]

Cc1cccc(Nc2ccccc2C(=O)O)c1C
inactive: [1] | [2] | [3] | [4] | [5] | [6] | [7] | [8] | [11] | [14] | [12] | [13]

CC(c1cc2ccccc2s1)N(O)C(N)=O (stereo not drawn)
inactive: [1] | [2] | [3] | [4] | [5] | [6] | [7] | [8] | [9] | [10] | [11] | [14] | [12] | [13]

COc1ccc2nc(N)sc2c1
inactive and 54.5 µM (active): [2]
inactive: [1] | [3] | [4] | [5] | [7] | [8] | [15] | [18] | [16] | [17] | [10] | [11] | [14] | [12] | [13]

OCc1ccccc1
inactive and 9.69 µM (active): [2]
inactive: [1] | [3] | [4] | [5] | [6] | [7] | [8] | [9] | [10] | [11] | [14] | [12] | [13]

CC(COCC(C)OC(=O)c1ccccc1)OC(=O)c1ccccc1 (stereo not drawn)
inactive: [1] | [2] | [3] | [4] | [5] | [6] | [8] | [15] | [18] | [16] | [17] | [9] | [10] | [11] | [14] | [12] | [13]

CC(C(=O)O)c1cccc(C(=O)c2ccccc2)c1 (stereo not drawn)
inactive: [1] | [2] | [3] | [4] | [5] | [19] | [11] | [14] | [13]

O=c1[nH]cnc2[nH]ncc12
inactive: [1] | [2] | [3] | [4] | [5] | [6] | [7] | [8] | [9] | [10] | [11] | [12] | [13]

CC(C)(C)NCC(O)c1ccc(O)c(CO)c1 (stereo not drawn)
active: [3] 0.0301 µM | [13] 962 nM and 750 nM
inactive: [1] | [2] | [4] | [5] | [8] | [19] | [12]

CC(=O)[C@@]1(O)CC[C@H]2[C@@H]3CCC4=CC(=O)CC[C@]4(C)[C@H]3CC[C@@]21C
inactive: [1] | [2] | [3] | [4] | [5] | [6] | [7] | [8] | [9] | [11] | [14] | [12] | [13]

Cc1cc(OCCOCC[N+](C)(C)Cc2ccccc2)ccc1C(C)(C)CC(C)(C)C
active: [1] 21.6 µM and 7.5 µM | [3] 38.7 µM | [16] 2.96 µM and 2.59 µM | [13] 38.3 µM
36.1 µM (active) and inactive: [6]
inactive: [2] | [4] | [5] | [7] | [17] | [11] | [14] | [12]

CC1(C)[C@@H]2CC[C@@]1(C)[C@H](O)C2
inactive: [1] | [2] | [3] | [4] | [20] | [6] | [7] | [8] | [19] | [15] | [18] | [16] | [17] | [9] | [10] | [11] | [14] | [12] | [13]
